Compounds without any hit were thinned out: in the full panel of roughly 83,000, 20% have a hit.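 Note: values are percent growth. 100 is the growth of untreated cells, values between 100 and 0 indicate rising inhibition; between -100 and 0 indicates cell death.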 Activity calls are given as the source filed them. The calls were made as follows: active = growth percent below 10; inactive = the rest.
tested on: SK-OV-3 ovarian; assay: NCI-60 one-dose screen, 48 h (100 = growth as untreated, 0 = no growth, -100 = all killed); details: 10 µM unless noted

Row | Structure (SMILES) | growth
1 | CCCCNc1ccc2c3c(cccc13)C(=O)N(c1cccc(-c3nn(-c4ccccc4)cc3-c3nc4ccccc4s3)c1)C2=O | 126% (inactive)
2 | COc1ccc(-c2cc(-c3cc(OC)c(OC)c(OC)c3)[nH]c(=O)c2C#N)cc1 | 30.7% (inactive)
3 | COc1cc(C2CC(c3ccc(Cl)cc3)=Nc3c(N)nc(N)nc3N2)ccc1Oc1nc(Nc2ccc(F)cc2)nc(N(C)C)n1 (centres undefined) | 79.3% (inactive)
4 | O=C(O)CC1S/C(=N/N=C/c2nc3ccccc3s2)NC1=O (centres undefined) | 122% (inactive)
5 | Cc1ccc(S(=O)(=O)N(CCn2ccnc2[N+](=O)[O-])CCn2ccnc2[N+](=O)[O-])cc1 | 109% (inactive)
6 | N#CCc1nnc(NC(=O)c2ccc(-n3c(=O)[nH]c4ccccc4c3=O)cc2)s1 | 106% (inactive)
7 | O=C(N/N=C/c1ccc(Br)o1)c1[nH]c2ccc(Br)cc2c1-c1ccccc1 | 22% (inactive)
8 | COc1ccc(N=Nc2c(N)nn3c(-c4ccc([N+](=O)[O-])cc4)ccnc23)cc1 | 106% (inactive)
9 | Cn1cc(-c2cc(N)n3nc(-c4c[nH]c5ccc(Cl)cc45)cc3n2)c2cc(Br)cnc21 | 65.1% (inactive)
10 | CN1C(=O)C2(C(C#N)=C(c3ccc(Cl)cc3)Nc3c2c(-c2ccccc2)nn3-c2ccccc2)c2ccccc21 (centres undefined) | 99.2% (inactive)
11 | Cc1nn(-c2ccccc2)c2nc(C)n(C(=O)N/N=C/c3ccccc3)c(=O)c12 | 95.5% (inactive)
12 | CN1CCN(CCS(=O)(=O)Nc2cc(-c3ccc4ncnc(Nc5ccc(F)c(Cl)c5)c4c3)cnc2Cl)CC1 | 3.06% (active)
13 | COc1cc(C2CC(c3ccc(C(F)(F)F)cc3)=Nc3c(N)nc(N)nc3N2)ccc1Oc1nc(Nc2ccc(F)cc2)nc(N(C)C)n1 (centres undefined) | 90.8% (inactive)
14 | COc1ccc2[nH]c(=O)c(CSc3ccccc3Nc3nccc(-c4ccc5c(c4)OCO5)n3)cc2c1 | 112% (inactive)
15 | Cc1cc(=O)oc2cc(OCC(O)CNN3C(=O)c4cccc5c(N6CCN(C)CC6)ccc(c45)C3=O)ccc12 (centres undefined) | 116% (inactive)
16 | CC[C@]12C=CCN3CC[C@]4(C(=C(C(=O)OC)C1)Nc1cc(OC)c([C@@H]5[C@H]6O[C@H]6[C@@]6(CC)CC(C(=O)OC)=C7Nc8cc(OC)ccc8[C@@]78CCN5[C@@H]68)cc14)[C@@H]32 | 116% (inactive)
17 | C#CCCCNCCNc1ccnc2cc(Cl)ccc12 | 103% (inactive)

Row | Structure (SMILES) | growth
18 | CCOC(=O)/C(F)=C/C1CC1C(c1ccccc1)c1ccccc1 (centres undefined) | 148% (inactive)
19 | S=C(NCCc1ccccc1)Nc1ccc(OCc2nc3ccc(Cl)cc3[nH]2)cc1 | 77.2% (inactive)
20 | Cc1ccc(C(=O)C[n+]2cccc3c4ccccc4ccc32)cc1 | 33.9% (inactive)
21 | CCCn1c(NC(=O)c2cccc(C(N)=O)c2)nc2cc(CN3CCCCC3)ccc21 | 83.4% (inactive)
22 | CCC(=O)c1c2c(c3ccc4c5ccccc5ccc4n13)C(=O)c1ccccc1C2=O | 105% (inactive)
23 | O=C1/C(=C/c2cnc(-c3ccccc3)s2)SC(=S)N1Cc1ccc2c(c1)OCO2 | 35.6% (inactive)
24 | O=c1[nH]c2ccccc2cc1COc1ccc(Nc2nccc(-c3ccc(Cl)cc3)n2)cc1 | 94.5% (inactive)
25 | O=C(/C=C1\C(=O)N(Cc2ccccc2)c2ccccc21)c1cc2ccccc2oc1=O | 109% (inactive)
26 | COc1ccc(NC(=O)Cn2c(/C=C/c3cccc(Br)c3)nc3ccccc3c2=O)cc1 | 36.4% (inactive)
27 | O=c1ccc(Cn2c(C(F)(F)F)cc3c(Cl)ncnc32)c[nH]1 | 119% (inactive)
28 | CCCCC[C@@H]1C/C=C(\C)[C@@H](O)C(C)(C)C(=O)[C@@H](C)/C=C(\C)[C@@H]2C[C@H](O)C[C@](O)(CC(=O)O1)O2 | 78.6% (inactive)
29 | COc1cc(NC(=O)CSc2nnc(-c3ccc(-c4nc5ccc(Cl)cc5[nH]4)cc3)o2)cc(OC)c1OC | 109% (inactive)
30 | Cc1ccc(C2CC(c3ccc(S(=O)(=O)NCCNc4nc(N(C)C)nc(N5CCOCC5)n4)cc3)=Nc3c(N)nc(N)nc3N2)cc1 (centres undefined) | 77.2% (inactive)
31 | CCCCNC(=S)Nc1ccc(OCc2nc3ccc(Cl)cc3[nH]2)cc1 | 75.4% (inactive)
32 | Nc1nn2c(-c3cc4cc(Br)ccc4oc3=O)ccnc2c1N=Nc1ccc(S(N)(=O)=O)cc1 | 58.9% (inactive)
33 | OCCn1cc(-c2nc3ccc4[nH]ncc4c3c3c2CCCC3)cn1 | 14.6% (inactive)
34 | CN(C)CCCc1ccc(Nc2cnn(C)c(=O)c2Cl)cc1 | 131% (inactive)
